Measured values from the supplement of paper PMC12350171.
Structures can show the parent of a compound that is named as a salt.

How the values were obtained:
Conditions in all cases: 20 µM
P. vulgatus RND KO = assay: growth AUC normalised to DMSO control (median) (fraction of control); higher = less growth inhibition, active = hit call of the paper
How it was run: (§1)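 Area under the growth curve, calculated by the trapezoidal rule up to entry into stationary phase, was normalised to vehicle wells on the same plate. Strains had been passaged twice overnight without oxygen and then grown in mGAM in 96-well plates from OD578 0.01, each with an approved-drug library compound at 20 μM in 1% DMSO. OD578 was read hourly over 24 h in an anaerobic incubator, and the median of three biological replicates is given.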

P. vulgatus WT = assay: as above
How it was run: as §1

[1] = test system: S. enterica typhimurium WT; assay: as above
How it was run: as §1

[2] = test system: S. enterica typhimurium tolC KO; assay: as above
How it was run: as §1

[3] = test system: Haemophilus parainfluenzae; assay: growth AUC normalised to DMSO control (fraction of control); higher = less growth inhibition, active = hit call of the paper
How it was run: (§2)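 Pathogens passaged twice anaerobically were inoculated at a starting OD578 of 0.01 into pre-reduced mGAM plates with drug at 20 μM and 1% DMSO, sealed with breathable membranes. Haemophilus parainfluenzae medium was supplemented with hemin and NAD. OD578 was read hourly for 24 h, with three biological replicates. Growth-curve AUC was computed by the trapezoidal rule up to the exponential-to-stationary transition and normalised to DMSO controls on the same plate.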

[4] = test system: Salmonella enterica typhimurium; assay: as above
How it was run: as §2

Shigella flexneri = assay: as above
How it was run: as §2

Vibrio cholerae = assay: as above
How it was run: as §2

[5] = test system: Yersinia pseudotuberculosis; assay: as above
How it was run: as §2

Measured: growth AUC normalised to DMSO control
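Wherever growth AUC normalised to DMSO control (median) is given: active when median AUC fell below 0.1.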

CCN(CC)CCOC(=O)C(O)(c1ccccc1)c1ccccc1 [Benactyzine hydrochloride]
inactive: P. vulgatus RND KO 0.979 | P. vulgatus WT 0.997 | [1] 1.01 | [2] 1

CC(C)=CC1C(C(=O)OCc2cccc(Oc3ccccc3)c2)C1(C)C (centres undefined) [Phenothrin]
inactive: P. vulgatus RND KO 1.01 | P. vulgatus WT 1.01 | [1] 0.998 | [2] 1.01

NC(=O)CN1CC(O)CC1=O (centres undefined) [Oxiracetam]
inactive: P. vulgatus RND KO 1.02 | P. vulgatus WT 1.03 | [1] 1 | [2] 0.955

CCC(COC(=O)c1cc(OC)c(OC)c(OC)c1)(c1ccccc1)N(C)C (centres undefined) [Trimebutine]
inactive: P. vulgatus RND KO 1 | P. vulgatus WT 1.01 | [1] 1 | [2] 0.936

C[C@]12CC[C@@H]3c4ccc(OC(=O)N(CCCl)CCCl)cc4CC[C@H]3[C@@H]1CC[C@@H]2O [Estramustine]
inactive: P. vulgatus RND KO 0.982 | P. vulgatus WT 0.984 | [1] 1 | [2] 0.968

CCC1(C2=NCCN2)Cc2ccccc2O1 (centres undefined) [Efaroxan hydrochloride]
inactive: P. vulgatus RND KO 1.02 | P. vulgatus WT 1.03 | [1] 0.997 | [2] 0.999

O=c1[nH]c2ccccc2n1CCCN1CCC(n2c(=O)[nH]c3cc(Cl)ccc32)CC1 [Domperidone]
inactive: [3] 1.02 | [4] 1.01 | Shigella flexneri 0.985 | Vibrio cholerae 1.03 | [5] 1 | P. vulgatus RND KO 1 | P. vulgatus WT 1 | [1] 1 | [2] 0.979

O=C(O[C@H]1C[N+]2(CCCOc3ccccc3)CCC1CC2)C(O)(c1cccs1)c1cccs1 [Aclidinium bromide]
inactive: P. vulgatus RND KO 1 | P. vulgatus WT 1 | [1] 1.01 | [2] 1

CC[C@@H](C(=O)[C@@H](C)[C@@H](O)[C@H](C)[C@@H]1O[C@@H]([C@@H](CC)C(=O)O)CC[C@@H]1C)[C@H]1O[C@]2(C=C[C@@H](O)[C@]3(CC[C@@](C)([C@H]4CC[C@](O)(CC)[C@H](C)O4)O3)O2)[C@H](C)C[C@@H]1C [Salinomycin sodium]
inactive: [1] 1.01 | [2] 0.781
active: P. vulgatus RND KO 0.00978 | P. vulgatus WT 0.00987

COc1cc2c(c(OC)c1OC)-c1ccc(OC)c(=O)cc1[C@@H](NC(C)=O)CC2 [Colchicine]
inactive: [3] 0.981 | [4] 0.988 | Shigella flexneri 0.964 | Vibrio cholerae 0.98 | [5] 0.977 | P. vulgatus RND KO 0.988 | P. vulgatus WT 0.986 | [1] 1 | [2] 1.01

C=C(C)[C@@H]1[C@H]2OC(=O)[C@@H]1[C@]1(O)C[C@H]3O[C@]34C(=O)O[C@H]2[C@]14C [Picrotoxinin]
inactive: [3] 1 | [4] 1 | Shigella flexneri 0.96 | Vibrio cholerae 1 | [5] 0.997 | P. vulgatus RND KO 1.03 | P. vulgatus WT 1.03 | [1] 1.02 | [2] 1.02

C#C[C@]1(O)C=C[C@H]2[C@@H]3CCC4=CC(=O)CC[C@@H]4[C@H]3CC[C@@]21CC [Gestodene]
inactive: P. vulgatus RND KO 0.978 | P. vulgatus WT 0.978 | [1] 0.997 | [2] 0.995

COc1ccc(Cc2nccc3cc(OC)c(OC)cc23)cc1OC [Papaverine hydrochloride]
inactive: [3] 0.976 | [4] 1 | Shigella flexneri 0.971 | Vibrio cholerae 0.944 | [5] 0.997 | P. vulgatus RND KO 0.997 | P. vulgatus WT 1.01 | [1] 1.01 | [2] 0.976

NCCc1c[nH]c2ccc(O)cc12 [Serotonin hydrochloride]
inactive: [3] 1.07 | [4] 0.983 | Shigella flexneri 1.02 | Vibrio cholerae 1.06 | [5] 0.981 | P. vulgatus RND KO 1.04 | P. vulgatus WT 1.08 | [1] 1 | [2] 0.998

C[C@]12CC[C@H](O)CC1=CC[C@@H]1[C@@H]2CC[C@]2(C)C(=O)CC[C@@H]12 [Prasterone]
inactive: P. vulgatus RND KO 0.995 | P. vulgatus WT 0.994 | [1] 1.01 | [2] 0.942

CN1C(=O)COc2c(C(=O)NC3CN4CCC3CC4)cc(Cl)cc21 (centres undefined) [Azasetron hydrochloride]
inactive: P. vulgatus RND KO 1.02 | P. vulgatus WT 1.04 | [1] 1.01 | [2] 1.01
